# This is a sample that favours compounds with a hit; in the whole collection about 13% have one here.
# JMJD2E inh = qHTS Assay for Inhibitors of Human Jumonji Domain Containing 2E (JMJD2E); Lysine-specific demethylase 4E (Homo sapiens), B2RXH2; JMJD2E catalytic domain, FDH-coupled NADH fluorescence (FDH is formaldehyde dehydrogenase); Potency, µM (highest dose often 57.1 µM), usual class: inhibitors; 230,000 compounds, 1.6% hits; AID 2147, 2009; active = well fitted inhibition curve with a large enough effect, not every such curve was filed as active; inconclusive = small, poorly fitted or top-dose-only effect, or another doubt; inactive = no such curve, though single readings can be large or run the other way; note: nearly all actives have a fitted effect of over 50% in size
# Lamin A splicing = qHTS Assay for Modulators of Lamin A Splicing. HeLa LMNA splicing GFP/RFP minigene ratio, 48 h. Potency, µM (highest dose often 46.1 µM), most hits filed as inhibitors. 200,000 compounds, 0.01% hits. AID 1487, 2009; active = well fitted inhibition curve with a large enough effect in the signal ratio, with a control signal flat, not every such curve was filed as active; inconclusive = small, poorly fitted or top-dose-only effect, or effect the other way, or a change in a side signal; the % refers to the signal ratio
#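 S3 HeLa cells stably expressing lamin A-EGFP splicing minigene plus DsRed2, 600 cells/well, 48 h compound exposure at 37C. Laser-scanning cytometry; analysed as GFP (500-530 nm)/RFP (575-640 nm) total intensity ratio; 0.5% DMSO vehicle.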
# miR-21 act = qHTS Assay for Modulators of miRNAs and/orActivators of miR-21 | AID 2288, 2010 | 340,000 tested, under 10 active | HeLa miR-21 FLuc reporter, luciferase, 48 h | Potency, µM (series often up to 38.3 µM), hits mostly activators;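 note: miR-21 action dims this reporter so a rising signal means less miR-21 action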
#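 Compounds were titrated across several concentrations (up to approximately 40 uM) and incubated 48 hours with HeLa miR-21-FLuc reporter cells (miR-21 target sequence downstream of FLuc, endogenous miR-21). Readout was firefly luciferase luminescence after lytic detection reagent.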
# G9a block = qHTS Assay for Inhibitors of Histone Lysine Methyltransferase G9a | G9a H3K9 monomethylation, AlphaScreen, 2 h | Potency, µM (titrated, usually from 102 µM), usual class: inhibitors | 350,000 compounds, 8.8% hits; note: nearly all actives have a fitted effect of over 75% in size
# Target sequence (Q96KQ7 913-1193 limits assumed): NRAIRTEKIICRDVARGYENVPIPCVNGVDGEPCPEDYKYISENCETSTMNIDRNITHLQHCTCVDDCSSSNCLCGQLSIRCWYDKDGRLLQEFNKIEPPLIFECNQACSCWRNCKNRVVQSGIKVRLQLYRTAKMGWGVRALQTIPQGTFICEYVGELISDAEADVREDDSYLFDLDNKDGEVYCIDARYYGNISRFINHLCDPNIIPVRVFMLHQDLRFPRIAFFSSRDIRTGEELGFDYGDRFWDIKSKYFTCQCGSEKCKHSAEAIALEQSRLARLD
#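 Enzyme 20 nM + cpd, 15 min RT; add b-H3K9 pep 500 nM / SAM 20 uM; 2 h RT; anti-H3K9me1 Ab 0.5 ug/mL + SA donor / anti-rabbit acceptor beads 20 ug/mL each, 10 min; AlphaScreen read.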
# Sfp inh = qHTS Assay for Inhibitors of Bacillus subtilis Sfp phosphopantetheinyl transferase (PPTase) | Potency, µM, hits mostly inhibitors | 310,000 compounds, 3.5% hits | 4'-phosphopantetheinyl transferase ffp (Bacillus subtilis), Q9F4F7 | Biochemical Sfp PPTase activity, qHTS;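 note: the enzyme is Sfp with the accession as filed and its product quenches rhodamine fluorescence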
#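 After 15 min at room temperature with compound, 15 nM Sfp received 5 uM rhodamine-CoA plus 12.5 uM BHQ-2-ybbR (50 mM Hepes pH 7.6, 10 mM MgCl2). Rate came from the fluorescence difference over 30 min, ex 525/em 598 nm.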
# ALDH1A1 block = qHTS Assay for Inhibitors of Aldehyde Dehydrogenase 1 (ALDH1A1); Aldehyde dehydrogenase 1A1 (Homo sapiens), P00352; Purified ALDH1A1, NADH fluorescence, propionaldehyde substrate; Potency, µM (titrated, usually from 75.3 µM), usual class: inhibitors; 220,000 compounds, 7.3% hits; active = well fitted inhibition curve with a large enough effect, not every such curve was filed as active; inconclusive = small, poorly fitted or top-dose-only effect, or another doubt; inactive = no such curve, though single readings can be large or run the other way
# Target sequence (P00352 whole entry, looked up): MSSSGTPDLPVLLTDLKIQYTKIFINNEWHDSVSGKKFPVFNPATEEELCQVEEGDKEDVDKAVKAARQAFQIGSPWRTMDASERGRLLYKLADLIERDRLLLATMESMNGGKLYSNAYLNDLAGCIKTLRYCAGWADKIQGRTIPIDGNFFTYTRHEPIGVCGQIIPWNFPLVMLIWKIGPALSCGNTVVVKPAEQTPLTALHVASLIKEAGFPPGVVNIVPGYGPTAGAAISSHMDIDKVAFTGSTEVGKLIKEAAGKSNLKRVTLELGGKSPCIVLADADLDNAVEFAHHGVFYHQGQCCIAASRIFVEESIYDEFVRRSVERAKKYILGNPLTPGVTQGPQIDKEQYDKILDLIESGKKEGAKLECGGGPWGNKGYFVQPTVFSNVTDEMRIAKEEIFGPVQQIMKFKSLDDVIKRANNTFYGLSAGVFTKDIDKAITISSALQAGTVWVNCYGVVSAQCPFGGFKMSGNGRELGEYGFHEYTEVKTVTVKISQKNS
# A number is an active result; n = inactive; u = inconclusive; x = no result shown; [ ] = another dose, or the depositor's remark. Unless noted, calls come from the whole dose curve; as a rule, active = well fitted curve in the direction sought with a large enough effect; inconclusive = small, poorly fitted or top-dose-only effect, or another doubt; inactive = no such curve, though single readings can be large; an effect the other way counts as inactive or inconclusive.
SMILES,JMJD2E inh,Lamin A splicing,miR-21 act,G9a block,Sfp inh,ALDH1A1 block
COc1ccc(-c2n[nH]c(=S)n2N)c(OC)c1,u,n,n,6.3µM,35µM,25µM
O=[N+]([O-])c1ccc(C2NS(=O)(=O)N=C3CCCCCN32)cc1 (stereo not given),u,x,n,25.1µM,50.1µM,28.2µM
O=C(NC(=S)Nc1cc(S(=O)(=O)N2CCOCC2)ccc1N1CCOCC1)c1ccco1,n,n,n,n,n,n
CCc1cc(C(=O)N(CCCOC)c2c(N)n(Cc3ccccc3)c(=O)[nH]c2=O)sc1C,x,x,x,12.6µM,x,x
Cc1ccc(S(=O)(=O)N(C(=O)c2ccco2)c2cc3sc(=O)oc3c3ccccc23)cc1,14.1µM,n,n,1.78µM,8.91µM,31.6µM
CCc1cc(C(=O)OC)c(NC(=O)CSc2nccn2C)s1,x,x,n,x,n,x
O=C(Nc1cc([N+](=O)[O-])ccc1F)C1CC1,n,n,n,n,n,n
O=C(COc1ccccc1)NC(=S)N1CCc2ccccc21,n,n,n,28µM,n,u
CC(C)C(Nc1ccc(S(=O)(=O)N2CCOCC2)cc1[N+](=O)[O-])C(=O)O (stereo not given),n,n,n,u,n,1.3µM
Cc1ccc(N2C(=O)CSC23C(=O)Nc2ccccc23)cc1F (stereo not given),x,x,n,n,x,x
O=C(c1nc2n(n1)C(c1ccc(Cl)cc1)C=C(c1ccccc1)N2)N1CCOCC1 (stereo not given),u,n,n,3.5µM,n,u
O=C(CSc1nnc(C2COc3ccccc3O2)o1)N1CCCC1 (stereo not given),n,x,n,8.9µM,u,u
OC1CCCN(Cc2ccc3c(c2)Cc2ccccc2-3)C1 (stereo not given),n,n,n,n,n,n
C=C(C)CN=C1SC(C(=O)Nc2sc3c(c2C(=O)OC)CCC3)C(N)=C1C(N)=O (stereo not given),u,u,n,n,u,25.1µM
CCOc1ccc(N2CC(C(=O)NCCN3C(=O)S/C(=C/c4cccnc4)C3=O)CC2=O)cc1 (stereo not given),x,x,x,14µM,x,x
Nc1c(C=C2C=CC(=O)C=C2)c(=O)nc2snc(SCc3ccccc3)n12,n,x,n,n,n,x
CCc1nccn1CCC(=O)NC1CC(C)(C)Cc2c1cnn2-c1cccc(F)c1 (stereo not given),x,x,n,n,n,x
CCCCC(CCC(=O)O)(C(=O)OCC)c1csc(Nc2ccc(OCC)cc2)n1 (stereo not given),n,x,n,32µM,u,x
COc1cc(C)c(CN2CCSCC2)cc1C,x,x,n,n[0.501 µM],n,x
CCO/C=C1\C(=O)N(c2ccccc2)C(=O)c2ccccc21,u,n,n,25µM,n,u
O=C(Nc1ccc(SC(F)F)cc1)c1ccc2c(=O)n3c(nc2c1)CCC3,x,x,x,n,x,x
COc1cccc(N2CC(C(=O)Nc3nnc(SCC(=O)NC4CCCC4)s3)CC2=O)c1 (stereo not given),x,x,n,31.6µM,u,x
CCOC(=O)c1[nH]c2ccccc2c1NC(=O)CN(C)C,u,n,n,u,n,n
CCOC(=O)/C(=C/C=C1\Sc2ccccc2N1CC)C(C)=O,n,n,n,u,n,13µM
COc1cc(OC)c(OC)cc1CNc1cc(C)ccc1OC,n,u,n,7.9µM,n,n
SMILES,JMJD2E inh,Lamin A splicing,miR-21 act,G9a block,Sfp inh,ALDH1A1 block
COc1cc2c(cc1OC)C(C)N(CC(=O)Nc1ccc(S(=O)(=O)N3CCCC3)cc1)CC2 (stereo not given),x,x,n,40µM,n,x
CN(C)S(=O)(=O)c1ccc(-c2csc(N/N=C/c3ccco3)n2)cc1,n,x,u,28µM,n,x
COc1ccc(C(=O)Nc2ccc(-c3n[nH]c(=S)o3)cc2)cc1,x,x,n,1.78µM,n,x
O=C(COC(=O)/C=C/c1ccco1)NCc1ccc(Cl)cc1,x,x,x,7.9µM,x,x
CN(C)S(=O)(=O)c1cccc(NC(=S)N/N=C/C2CC=CCC2)c1 (stereo not given),n,n,n,5.6µM,n,u
Cc1ccc(-n2cnc3c(sc4nc(N5CCOCC5)c5c(c43)CCCC5)c2=O)cc1,u,x,n,50µM,n,x
CCCOc1ccc(-c2nonc2NC(=O)c2oc3ccc(C)cc3c2C)cc1OCCC,x,x,n,n,x,x
CC1CCC2(C(=O)O)CCC3(C)C(=CCC4C3(C)CCC3[C@@]4(C)CC(O)C(O)[C@@]3(C)CO)C2C1C (stereo not given in full),n,u,x,x,n,n
CCOc1ccccc1NC(=O)N1CCC2(CC1)Oc1ccccc1C(=O)N2Cc1ccccc1F,x,x,n,n,x,x
COc1cc2c(cc1OC)C(COc1ccc3c(C)cc(=O)oc3c1)N(C(=O)c1ccccc1F)CC2 (stereo not given),x,x,n,n,x,x
FC(F)(F)c1ccc(CN2CCN(Cc3ccco3)CC2)cc1,x,x,n,50.1µM,n,x
CCc1ccc2c(c1)c(N=NC1=NC(=O)CS1)c(O)n2C,n,n,n,12.6µM,n,n
CCCCN(Cc1ccccc1)C(=O)C1CCC(=O)N(CCc2ccccn2)C1 (stereo not given),x,x,n,n,n,x
COCCNCC(=O)N1c2ccccc2Sc2ccccc21,x,x,n,u,n,x
Cc1nnc2c(Nc3cccc(O)c3)nc3ccccc3n12,x,x,n,n,x,x
CC(=O)Nc1ccc(Nc2ncnc3c2c(-c2ccccc2)cn3-c2ccc(C)c(Cl)c2)cc1,x,n,n,n,x,x
Cc1cc(C)cc(N(C(=O)c2ccccn2)C(C(=O)NC2CCCCC2)c2cccs2)c1 (stereo not given),n,n,n,n,n,n
CC(C)CCNC(=O)CSc1nc2ccccc2s1,n,x,n,n,n,17.8µM
Cc1nc2ccccc2c(=O)n1/N=C/c1ccc(O)cc1O,u,x,n,x,n,n
COc1ccccc1C1C=C(c2ccc(Cl)cc2)Nc2nc(N3C(=O)CCC3=O)nn21 (stereo not given),u,n,n,u,n,u
CCN(C(=O)c1ccc2c(=O)n3c(nc2c1)CCCCC3)c1cc(C)ccc1C,x,x,n,n,x,x
O=C(c1ccco1)n1c(=S)nc2ccccn21,u,n,n,u,n,20µM
COc1ccc(C(=O)CSc2nnc(NC(=O)C3CC(=O)N(c4ccccc4)C3)s2)cc1 (stereo not given),n,n,n,44.7µM,n,u
CCN(C(=O)c1sc2nc3n(c(=O)c2c1C)CCCC3)c1ccccc1F,x,n,n,13µM,x,x
CNc1nc(-c2c[nH]c3ccccc23)cs1,u,n,n,35µM,56µM,7.1µM
Cc1cccc(Oc2ccccc2NC(=O)c2cnccn2)c1,n,n,n,n,n,11µM
COc1ccccc1CCC(=O)N(CCC1=CCCCC1)c1c(N)n(Cc2ccccc2)c(=O)[nH]c1=O,x,x,x,50µM,x,x
N/C(=N\N=C\c1ccc([N+](=O)[O-])cc1)c1nonc1N,n,x,n,n,n,x

# Compound activity as filed in PubChem BioAssay.
